Test results reported in PubChem BioAssay AID488841 (Sanford-Burnham Center for Chemical Genomics, 2010).
Hit rate of the full screen: of about 1,400 compounds, about 380 (27%) were called active. Some of the results follow. Unmarked numbers belong to inactive results.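 The calls were made as follows: active = mean inhibition above 50% across duplicate retests at 10 µM; inactive = the rest.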

experiment: yeast NALP1 reporter signal suppression – S. cerevisiae, luminescence, single concentration, NALP1 inhibitor project, confirmation (AID 488841);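 also: plate controls were DMSO in galactose medium for no effect and cells in plain SD medium for full effect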; details: S. cerevisiae NALP1/ASC/Caspase-1 reporter, beta-gal luminescence; at 10 µM; hits give high values

SMILES	inhibition
CCN1CCN(c2cc(C(C)C)nc3c(-c4ccccc4)c(C)nn23)CC1	40.4%
CCN1c2ccccc2-c2nc3ccccc3n2C1c1cccs1 (centres undefined)	32.9%
CC(C)Oc1ccc(NC(=O)CCC(=O)O)cc1	21.6%
CN(C)C(C)(C)C#CCC(c1ccccc1)c1ccccc1	61.6% (active)
Fc1ccc(NC(=S)N2CCSC2c2cccs2)cc1 (centres undefined)	17.1%
O=C(COC(=O)c1ccc(-c2ccc([N+](=O)[O-])cc2)o1)NC(=O)NC1CCCCC1	37.8%
O=C(Nc1ccc(Br)c(Cl)c1)C1CC1	56.2% (active)
CCn1c(=O)cc(SCC(=O)N2CCN(C3CCCCC3)CC2)c2ccccc21	32.6%
O=S(=O)(/N=C/c1c(O)ccc2ccccc12)c1cccs1	29.8%
O=C(c1ccccc1)c1ccc(OCC(O)CNC2CCCc3ccccc32)cc1 (centres undefined)	32.6%
CN(C#N)c1nc(Cl)nc(Nc2cccc(Cl)c2)n1	23.4%
CC1Cc2ccccc2N1CC(=O)Nc1ccc2c(c1)OC(F)(F)O2 (centres undefined)	30.3%
O=C(CSc1ncn[nH]1)NC12CC3CC(CC(C3)C1)C2	22.3%
CN(C)/C=N/n1cnc2ccccc2c1=O	23.6%
COc1ccc(-c2nc3c(c(=O)[nH]c(=O)n3Cc3ccccc3)n2C)cc1	27.9%
CCCC(CCC)c1nc2ccncc2[nH]1	27.4%
O=C1CSC(=S)N1c1cccc(O)c1	99% (active)
Cc1[nH]n(-c2ccccc2)c(=O)c1C(C[N+](=O)[O-])c1ccc(Br)cc1 (centres undefined)	66.2% (active)
COCC(=O)n1nc(-c2ccc(Cl)cc2)nc1NCc1ccc(F)cc1	49.8%
CCCc1cc(C(=O)Nc2c(C)n(C)n(-c3ccccc3)c2=O)no1	23.7%
COc1ccc(NC(=O)c2sc(N3CCOCC3)nc2-c2ccccc2)c(OC)c1	48.4%
O=C(COc1ccccc1Cl)NCCC1=CCCCC1	38.7%

SMILES	inhibition
CCOC(=O)c1c(C)c(C(=O)NCCCOC(C)C)c(C)n1C	26.2%
Cn1c(SCC(=O)NC(c2ccccc2)c2ccccc2)nnc1-c1cccs1	34%
CC(C)c1ccc(NCCC(=O)c2cccs2)cc1	44.8%
CCOC(=O)C(=Cc1cc(=O)c(OC)co1)C(=O)OCC	79.3% (active)
CCOC(=O)c1cc([N+](=O)[O-])c([N+](=O)[O-])cc1NC(C)=O	24.9%
CCc1cccc2c(C(=O)CSc3nncn3-c3ccc(OC)cc3)c[nH]c12	25.8%
Cc1cc(N2C(=O)C=CC2=O)c([N+](=O)[O-])cc1C	41.7%
CCCCCCCCCCCCCCCCn1cc[n+](C)c1	84.8% (active)
Brc1cccc(OCCCCN2CCCCC2)c1	29.7%
CC1(O)N(Cc2ccccc2)C(=O)OC12CCCCC2 (centres undefined)	29.2%
CC1CCN(Cc2ccc(-c3nn[nH]n3)cc2)CC1	21.2%
CCCCCC(=O)Nc1ccc2oc(-c3cccnc3)nc2c1	44.2%
Cc1ccc2nc(N(CCCN(C)C)C(=O)CCc3ccccc3)sc2c1	46.8%
O=C(NC1=NCCS1)c1ccc(Cl)s1	42.9%
CCOC(=O)c1c(C(F)(F)C(F)(F)C(F)(F)C(F)(F)F)n[nH]c1C	30%
Nc1ccccc1-c1nc2ccccc2[nH]1	71.9% (active)
O=C(/C=C\Nc1cccc(F)c1)c1cccs1	31.6%
Cc1occc1C(=O)Nc1c(F)c(F)c(F)c(F)c1F	25.9%
CN1CCc2cccc3c2[C@H]1Cc1ccc(O)c(O)c1-3	42.5%
CC(C)Sc1nnc([C@H](Cc2ccccc2)NC(=O)OC(C)(C)C)o1	30.7%
CCn1c(N2CCN(C(=O)C34CC5CC(CC(C5)C3)C4)CC2)nc2ccccc21	44.6%
CC(C)Oc1ccc(OCCNC2CCCC2)cc1	35.8%

SMILES	inhibition
O=C(c1cccc([N+](=O)[O-])c1)n1nc(-c2ccccc2)nc1NCc1ccccc1	37%
O=C1N/C(=N\N=C\c2cccnc2)SC1Cc1ccc(SC(F)F)cc1 (centres undefined)	24.2%
Cc1cc(OCCN2CCCC2)cc(C(C)C)c1	34.4%
CC1CCN(C(=O)/C=C/c2ccc(C(C)(C)C)cc2)CC1	54.6% (active)
CC1(C)CC(=O)c2cc(C(=O)O)c(=O)n(-c3ccccc3)c2C1	32%
O=C(NC(=S)Nc1cccnc1)c1cc2ccccc2o1	55.4% (active)
C/C(=N\Nc1nc2c(s1)CCCC2)c1ccccc1	29.5%
Nc1c2c(nc3sc4c(c13)CCCC4)CCCCCC2	32.1%
CCOC(=O)/C=C/C(=O)Nc1nccs1	45.4%
CC1CCCCN1C(=S)Nc1ccc2nc3n(c(=O)c2c1)CCCCC3 (centres undefined)	35%
Cc1cc(C)n(CCOc2ccc(Cl)cc2Cl)n1	53.1% (active)
COc1ccccc1NC(=O)C1=C(C)NC(=O)NC1c1cccs1 (centres undefined)	27.1%
C=CCNCCOCCSc1ccc(Cl)cc1	45.3%
CN(C)CCCN(C(=O)CCS(=O)(=O)c1ccccc1)c1nc2cc3c(cc2s1)OCO3	61.2% (active)
O=C(Nc1ccc2nc3n(c(=O)c2c1)CCCC3)c1cc([N+](=O)[O-])ccc1F	64.8% (active)
O=S(=O)(Nc1cc(Sc2cccc3cccnc23)c(O)c2ccccc12)c1ccc(F)cc1	56.7% (active)
Cc1nn(-c2ccccc2)c(Cl)c1/C=C(\C#N)C(=O)NC(C)C	55.2% (active)
CC1=C(C)/C(=N\OS(=O)(=O)c2ccc(C)cc2)C=CC1=O	79.5% (active)
CC1CN(S(=O)(=O)c2ccc(C(=O)Nc3nc(-c4cc5ccccc5o4)cs3)cc2)CC(C)O1 (centres undefined)	30.1%
COc1cccc(N2CCN(C3CCCC(C)C3)CC2)c1 (centres undefined)	25.3%
